# VP16 counter: inhibits Gal4-VP16 luciferase reporter, ROR gamma counter-screen; Drosophila S2 Gal4-VP16 UAS-luciferase, luminescence, 20 h; Potency, µM (doses to about 53.6 µM), for the others: top-dose activity, negative = inhibition, usual class: inhibitors; 310,000 compounds, 3.5% hits; AID 2546;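 note: Gal4-VP16 expression switched on by copper sulfate through the metallothionein promoter; nearly all actives have a fitted effect of over 50% in size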
# DT40 TDP1 no CPT: qHTS for Inhibitors of human tyrosyl-DNA phosphodiesterase 1 (TDP1): qHTS in cells in absence of CPT; DT40 Tdp1-/- hTDP1 cells, no CPT, ATP luminescence, 48 h; Potency, µM (top dose mostly 46.2 µM), inactives show top-dose activity change, negative = growth inhibition, most hits filed as inhibitors; 420,000 compounds, 15% hits; AID 686978, 2013; note: nearly all actives have a fitted effect of over 55% in size
#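 Readout: luminescence from CellTiter-Glo after 30 min in the dark at RT. Cells: DT40 Tdp1-/- with stable hTDP1, 400/well. Exposure: compounds alone, ≥48 hr, 37 °C.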
# TDP1 cell CPT: growth inhibition of DT40 Tdp1-/-;hTDP1 cells with camptothecin (screen for TDP1 inhibitors); chicken DT40 Tdp1-/-;hTDP1 cells + 20 nM CPT, ATP luminescence, 48 h; Potency, µM (highest dose often 46.2 µM), for the others: at the top dose activity change, negative = growth inhibition, most hits filed as inhibitors; 420,000 compounds, 12% hits; AID 686979; note: nearly all actives have a fitted effect of over 55% in size
#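 Cell growth measured by CellTiter-Glo luminescence after a minimum 48 h, 37 C compound exposure with 20 nM CPT in Tdp1-knockout DT40 cells stably expressing hTDP1, seeded 400/well; qHTS titration format.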
# RORgamma inh: ROR gamma (mouse) transcription inhibition. Potency, µM (highest dose often 53.6 µM), inactives show top-dose activity change, negative = inhibition, usual class: inhibitors. AID 2551. 310,000 compounds, 5.4% hits. Drosophila S2 Gal4-RORgamma UAS-luciferase reporter, 20 h. P51450; note: nearly all actives have a fitted effect of over 60% in size
# Target sequence (P51450 whole entry, looked up, the tested form may be a part): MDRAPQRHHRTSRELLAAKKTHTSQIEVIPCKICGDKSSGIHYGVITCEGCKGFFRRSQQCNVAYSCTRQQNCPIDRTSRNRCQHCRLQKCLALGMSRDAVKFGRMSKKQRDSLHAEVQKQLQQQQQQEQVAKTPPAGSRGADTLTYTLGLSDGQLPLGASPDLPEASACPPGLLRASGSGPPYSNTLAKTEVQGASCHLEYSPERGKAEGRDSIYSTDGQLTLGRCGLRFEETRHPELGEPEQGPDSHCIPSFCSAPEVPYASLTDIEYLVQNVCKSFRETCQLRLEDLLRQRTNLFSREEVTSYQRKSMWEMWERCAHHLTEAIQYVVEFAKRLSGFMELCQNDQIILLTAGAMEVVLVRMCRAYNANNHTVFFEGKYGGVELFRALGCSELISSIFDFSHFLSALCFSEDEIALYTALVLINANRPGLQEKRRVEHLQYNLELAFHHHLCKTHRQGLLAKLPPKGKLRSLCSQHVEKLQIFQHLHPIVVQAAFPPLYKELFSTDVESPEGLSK
#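 Drosophila S2 cells stably expressing Gal4-DBD/mouse RORγ fusion under metallothionein promoter plus UAS-luciferase; compound 1 h, then 700 uM CuSO4 induction for 20 h at ambient temperature; inhibition read as reduced luminescence.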
# TDP1 inh: TDP1 (human) enzyme inhibition. 350,000 compounds, 0.28% hits. Potency, µM (highest dose often 130 µM), for inactives: at the top dose activity change, negative = inhibition, hits mostly inhibitors. Q9NUW8. recombinant TDP1, AlphaScreen DNA substrate cleavage; note: nearly all actives have a fitted effect of over 40% in size
#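 Signal: AlphaScreen proximity between streptavidin donor and anti-FITC acceptor beads on intact substrate. Reaction: Tdp1 1 nM, substrate 15 nM final, 5 min RT after 15 min compound preincubation.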
# * marks the source's active call; other numbers are inactive results; ? = inconclusive; . = no result given; [ ] = remark or other dose. Most compounds without a hit are left out; they make up all but 19% or so of the library. Calls come from the whole dose curve; as a rule, active = well fitted curve in the direction sought with a large enough effect; inconclusive = small, poorly fitted or top-dose-only effect, or another doubt; inactive = no such curve, though single readings can be large; an effect the other way counts as inactive or inconclusive. % is set by controls: 0 for no effect and ±100 for the full control effect; potency is the fitted concentration of half-maximal effect.
SMILES,VP16 counter,DT40 TDP1 no CPT,TDP1 cell CPT,RORgamma inh,TDP1 inh
Cc1ccccc1CNC(=O)CCC(=O)N1CCOc2ccccc21,0%,11%,0%,-19%,.
COc1cccc(S(=O)(=O)Nc2cccc(C(=O)N3CCCCCC3)c2)c1,-4%,-2%,2%,13%,-3%
CCOc1ccc(CCNC(=O)CSc2nnnn2-c2ccc(C)cc2C)cc1OCC,.,.,.,.,10%
O=C(Nc1cccc(Cl)c1)c1ccc(F)c(S(=O)(=O)NCc2cccs2)c1,20µM*,?,?,15%,4%
CC(C)CNS(=O)(=O)c1ccc(CCC(=O)NCCC2=CCCCC2)cc1,-8%,23µM*,?,36%,2%
Cc1ccccc1NC(=O)NCCCN1CCCC1,2%,12%,-18%,0%,5%
CCOC(=O)NC(Nc1sc2c(c1C(=O)OC)CCN(C)C2)(C(F)(F)F)C(F)(F)F,1%,-21%,3%,-14%[10 µM],4%
CCOCCCNC(=O)C(c1ccc(OC)cc1)N(Cc1cccs1)C(=O)c1ccc(NC(C)=O)cc1 (centres undefined),.,12µM*,8.2µM*,.,3%
COc1cccc(Cn2c(=O)c(-c3cc(F)cc(F)c3)nc3cncnc32)c1,2%,-10%,1%,18%,.
Cc1ccc2[nH]c(=O)c(CN(CCc3ccccc3)Cc3nnnn3CC3CCCO3)cc2c1 (centres undefined),-3%,?,?,65%,2%
COc1ccc(-n2nnnc2-c2ccc(S(C)(=O)=O)cc2Cl)cc1,1%,5.2µM*,?,?,.
CC(Oc1ccc(F)cc1)C(=O)Nc1cc(S(=O)(=O)N2CCCCC2)ccc1N1CCOCC1 (centres undefined),.,16µM*,-8%,.,-13%
Cc1ccc(S(=O)(=O)CCC(=O)c2ccc(O)cc2O)cc1,?,1.2µM*,1.8µM*,14µM*,1%
Cc1ccc(NC(=O)Cn2c(=O)n(CCC(=O)NCCc3ccccc3)c(=O)c3ccccc32)cc1,.,-10%,-11%,.,5%
O=C(O)c1ccc(/C=N/Nc2ccc(F)cc2F)cc1,?,2%,14%,13µM*,-5%
OCCO[C@@H]1[C@@H](O)[C@H](O)[C@@H](CO)O[C@@H]1O,.,-16%,7%,.,.
N#Cc1c(-c2ccccc2)cc(-c2ccccc2)nc1Br,-5%,?,?,-14%,0%
COc1ccc(CNC(=O)CCCN2C(=O)CSc3c2c(C)nn3-c2ccccc2)c(OC)c1,.,16µM*,?,.,7%
Cc1ccc(NC(=S)N/N=C/c2c(C)nn(-c3ccccc3)c2N2CCCC2)cc1,0.1µM*,?,12%,?,3%
COc1ccc(CC(=O)NCC2CCCN(Cc3ccc(OC(F)(F)F)cc3)C2)cc1 (centres undefined),-20%,18µM*,0%,33%,.
O=C(NCC1CCCO1)c1cc2c([nH]c3ccccc32)c(-c2cccc(Br)c2)n1 (centres undefined),3%,2.9µM*,2.6µM*,?,.
CCN(CC)c1ccc(/C=C2\SC(=O)N(C(C)C)C2=O)o1,4.5µM*,2.1µM*,0.92µM*,3.5µM*,?
COc1ccc(C(=O)C=CNNC(=O)c2ccc(Cl)cc2)cc1,?,?,3.3µM*,-4%[1.91 µM],.
O=C(CSc1nnnn1-c1ccc(C(=O)O)cc1)NC1CCCCC1,8%,2%,4%,-14%,-7%
O=C1OCCC1Sc1nc2ccccc2c(=O)n1-c1ccc(F)cc1 (centres undefined),-1%,-7%,-2%,?,5%
SMILES,VP16 counter,DT40 TDP1 no CPT,TDP1 cell CPT,RORgamma inh,TDP1 inh
O=[N+]([O-])c1cc(C=Nc2ccc3ccccc3c2)ccc1Br,?,2.9µM*,2.6µM*,20µM*,6%
CN1CCN(C(=O)C2=C[C@@H](c3ccc(C(F)(F)F)cc3)C[C@@H](OCCCCO)O2)CC1,1%,-9%,2%,?,3%
Cc1cc(NC(=O)Cc2c(F)cccc2Cl)no1,-3%,?,15µM*,?,-2%
CCOc1ccccc1NC(=O)CSc1nc2ccccc2nc1N1CCCC1,-1%,?,?,7%,.
O=c1[nH]c(-c2cccnc2)nc2sc(-c3ccccc3)cc12,0%,0.52µM*,0.52µM*,20%,8%
Cc1ccc(S(=O)(=O)N[C@H](C(=O)OCC(=O)N2N=C(c3ccc(Cl)cc3)CC2c2ccco2)C(C)C)cc1 (some centres undefined),-16%,23µM*,23µM*,32%,0%
COCCn1c(SCC(=O)NC(=O)NC2CCCCC2)nc2ccccc2c1=O,.,15µM*,?,.,1%
C=CCn1c(-c2ccco2)n[nH]c1=S,?,5%,0%,10µM*,.
COc1ccc(S(=O)(=O)N2CCOC23CCN(S(=O)(=O)c2cccs2)CC3)cc1,.,16µM*,13µM*,.,-3%
Cc1ccc(S(=O)(=O)N2[C@@H](c3ccc4c(c3)OCO4)C(C(=O)O)=C[C@H]2C(C)(C)C)cc1,.,-1%,20%,.,1%
COc1ccc(C2CC(c3cccs3)=NN2C(=O)CSC2=NN3CCCC(=O)N=C3S2)cc1 (centres undefined),15%,?,?,1%,5%
O=C(NCc1ccccc1)c1ccc(N2CCC3(CC2)CC(c2ccc(Cl)cc2)=NO3)c([N+](=O)[O-])c1,10%,?,6.5µM*,3%,.
Nc1c(C(=O)NC2CC2)sc2nc3c(c(-c4ccco4)c12)CC/C3=C/c1ccco1,-23%,16µM*,18µM*,-20%,0%
Cc1ccc(Cn2ccsc2=NC(=O)COC(=O)C(C)C)cc1,1%,8.2µM*,15µM*,14%,5%
Cc1ccc2c(c1)N(C(=O)N1CCC(C(=O)NC3CCCCCC3)CC1)CCO2,.,?,-10%,.,1%
COc1ccc(Cl)cc1-c1nc(SCC(=O)NC2CCCC2)n[nH]1,.,?,?,.,0%
Cc1ccc(C2=NC3(CCCCC3)N=C2SCC(=O)Nc2ccc3c(c2)OCCO3)cc1,-4%,?,21µM*,?,1%
COC(=O)c1ccc(C(=O)OC)c(NC(=O)COC(=O)C2CCC(C(C)(C)C)CC2)c1 (centres undefined),-8%,?,23µM*,4%,2%
CCOC(=O)c1ccc(-c2cccc(-c3cc(=O)oc4cc(OC)cc(OC)c34)c2)cc1,0%,?,?,1%,4%
COC(=O)c1c[n+]([O-])ccc1OC,.,-24%,-13%,.,.
Cc1ccc(NS(=O)(=O)c2cc(Br)cc3c2N(C(=O)C2CC2)CC3)cc1C,.,2.1µM*,2.6µM*,.,0%
